High-throughput results from PubChem.
mHTT-CaM PPI inh: inhibitors of human mutant huntingtin-calmodulin interaction. P42858. AlphaScreen His-mHTT/GST-CaM binding, luminescence. inhibition, % at 15 µM. hit rate 3.6% among 190,000;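 further: 0% = both proteins with DMSO and 100% = one protein alone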
Target sequence (P42858 whole entry, looked up, stated change not applied): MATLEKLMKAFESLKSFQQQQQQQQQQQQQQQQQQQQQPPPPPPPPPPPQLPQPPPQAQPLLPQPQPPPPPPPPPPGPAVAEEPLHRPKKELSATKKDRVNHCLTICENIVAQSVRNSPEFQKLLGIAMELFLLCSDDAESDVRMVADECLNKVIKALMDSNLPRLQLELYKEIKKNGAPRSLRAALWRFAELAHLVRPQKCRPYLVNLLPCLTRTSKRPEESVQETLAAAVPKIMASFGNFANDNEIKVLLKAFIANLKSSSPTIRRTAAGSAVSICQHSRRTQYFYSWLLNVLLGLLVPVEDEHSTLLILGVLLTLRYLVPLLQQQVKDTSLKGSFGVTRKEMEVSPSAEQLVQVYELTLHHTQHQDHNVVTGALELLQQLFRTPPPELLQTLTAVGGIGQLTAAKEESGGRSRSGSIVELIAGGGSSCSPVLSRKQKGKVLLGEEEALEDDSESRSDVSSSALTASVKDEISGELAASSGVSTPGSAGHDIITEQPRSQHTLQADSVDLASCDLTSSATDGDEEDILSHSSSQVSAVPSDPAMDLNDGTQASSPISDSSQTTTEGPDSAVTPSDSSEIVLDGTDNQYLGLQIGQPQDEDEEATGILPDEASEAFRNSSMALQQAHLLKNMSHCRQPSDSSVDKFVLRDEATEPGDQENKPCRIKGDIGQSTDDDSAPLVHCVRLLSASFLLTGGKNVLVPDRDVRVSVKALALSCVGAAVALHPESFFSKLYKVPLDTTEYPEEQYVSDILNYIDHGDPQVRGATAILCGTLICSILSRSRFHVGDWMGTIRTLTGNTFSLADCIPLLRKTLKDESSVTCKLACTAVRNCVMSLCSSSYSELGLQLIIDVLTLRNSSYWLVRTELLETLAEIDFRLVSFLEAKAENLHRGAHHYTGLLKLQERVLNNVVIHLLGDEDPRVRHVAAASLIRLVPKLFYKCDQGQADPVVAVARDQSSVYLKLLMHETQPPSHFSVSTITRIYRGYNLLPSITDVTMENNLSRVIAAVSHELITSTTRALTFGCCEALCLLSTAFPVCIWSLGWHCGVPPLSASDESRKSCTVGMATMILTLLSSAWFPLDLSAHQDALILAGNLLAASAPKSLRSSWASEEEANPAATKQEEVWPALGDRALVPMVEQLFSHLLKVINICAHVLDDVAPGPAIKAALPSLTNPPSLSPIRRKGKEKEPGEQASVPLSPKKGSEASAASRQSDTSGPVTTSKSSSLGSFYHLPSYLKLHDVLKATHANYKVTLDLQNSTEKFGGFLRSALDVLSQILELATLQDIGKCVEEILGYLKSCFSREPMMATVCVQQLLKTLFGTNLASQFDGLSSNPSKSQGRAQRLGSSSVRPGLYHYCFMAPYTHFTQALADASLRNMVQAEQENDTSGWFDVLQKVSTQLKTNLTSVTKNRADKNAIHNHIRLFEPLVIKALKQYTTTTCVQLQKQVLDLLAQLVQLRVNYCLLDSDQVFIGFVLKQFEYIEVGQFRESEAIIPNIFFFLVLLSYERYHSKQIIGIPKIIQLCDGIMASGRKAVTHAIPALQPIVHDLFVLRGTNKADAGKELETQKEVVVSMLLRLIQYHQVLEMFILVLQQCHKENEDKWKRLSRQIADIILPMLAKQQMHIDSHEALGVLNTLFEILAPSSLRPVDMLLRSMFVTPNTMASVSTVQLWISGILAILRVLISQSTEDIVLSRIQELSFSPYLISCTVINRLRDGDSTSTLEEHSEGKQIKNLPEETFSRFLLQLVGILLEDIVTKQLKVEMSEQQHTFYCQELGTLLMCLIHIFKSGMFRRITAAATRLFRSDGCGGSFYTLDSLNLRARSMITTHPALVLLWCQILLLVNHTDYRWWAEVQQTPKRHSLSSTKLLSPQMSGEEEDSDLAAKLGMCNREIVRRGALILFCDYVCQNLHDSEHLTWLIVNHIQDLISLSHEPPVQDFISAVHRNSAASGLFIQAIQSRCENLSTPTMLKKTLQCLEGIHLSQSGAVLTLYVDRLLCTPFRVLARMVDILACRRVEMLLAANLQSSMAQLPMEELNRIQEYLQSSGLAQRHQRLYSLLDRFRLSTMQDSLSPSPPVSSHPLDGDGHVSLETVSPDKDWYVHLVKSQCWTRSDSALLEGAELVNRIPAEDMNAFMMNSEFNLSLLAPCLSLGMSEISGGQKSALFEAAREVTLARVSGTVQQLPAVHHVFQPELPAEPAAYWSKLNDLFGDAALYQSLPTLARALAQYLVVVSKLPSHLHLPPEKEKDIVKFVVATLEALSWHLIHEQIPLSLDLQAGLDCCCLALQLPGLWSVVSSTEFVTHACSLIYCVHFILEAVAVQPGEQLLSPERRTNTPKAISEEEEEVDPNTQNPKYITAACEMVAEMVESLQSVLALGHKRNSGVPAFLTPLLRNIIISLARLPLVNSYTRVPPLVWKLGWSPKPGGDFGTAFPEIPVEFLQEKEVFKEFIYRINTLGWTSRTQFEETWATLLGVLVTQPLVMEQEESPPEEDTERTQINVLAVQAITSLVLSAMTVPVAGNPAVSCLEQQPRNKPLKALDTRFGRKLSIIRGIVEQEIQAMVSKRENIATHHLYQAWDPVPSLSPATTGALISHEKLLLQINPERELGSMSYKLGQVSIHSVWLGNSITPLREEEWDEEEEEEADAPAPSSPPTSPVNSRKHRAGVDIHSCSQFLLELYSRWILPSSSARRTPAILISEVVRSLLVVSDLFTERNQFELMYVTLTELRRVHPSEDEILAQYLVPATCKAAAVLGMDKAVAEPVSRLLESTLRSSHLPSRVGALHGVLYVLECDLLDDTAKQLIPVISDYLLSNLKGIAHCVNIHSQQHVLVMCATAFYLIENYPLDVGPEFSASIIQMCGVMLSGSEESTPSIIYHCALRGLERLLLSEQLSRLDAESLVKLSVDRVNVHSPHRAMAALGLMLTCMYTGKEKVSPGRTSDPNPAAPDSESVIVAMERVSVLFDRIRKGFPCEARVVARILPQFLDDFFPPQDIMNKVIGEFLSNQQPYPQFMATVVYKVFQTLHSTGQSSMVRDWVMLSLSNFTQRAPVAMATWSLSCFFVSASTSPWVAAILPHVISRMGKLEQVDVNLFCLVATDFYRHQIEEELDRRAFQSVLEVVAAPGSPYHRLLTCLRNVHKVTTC
Pf apPOL inh: Pf-apPOL DNA polymerase inhibition; Recombinant Pf-apPOL, molecular beacon fluorescence, 1.5 h; inhibition, % at 10 µM; hit rate 0.25% among 210,000; AID 1794808
Numbers without * were called inactive. In the library only some 3.6% were active in any assay of this set; here they are far more common. No stated cut-off is given here; in the data, active means inhibition above about 50%; inactive means the rest.

Screening Cc1ccc(-c2cc(C(=O)N3CCN(c4ccccn4)CC3)c(C)[nH]2)cc1 returned mHTT-CaM PPI inh 77* and Pf apPOL inh -2.
For COc1cccc(NC(=O)N2CCc3cn(C)c4cccc(c34)C2)c1 the results were mHTT-CaM PPI inh 14 and Pf apPOL inh -4.
For CC(=O)NC1CCCc2c1[nH]c1ccc(C)cc21 (stereo not drawn) the results were mHTT-CaM PPI inh 5 and Pf apPOL inh 99*.
O=C(NCc1ccc(Cl)cc1)C1CC(=O)N(CCc2c[nH]c3ccc(F)cc23)C1 (stereo not drawn) was read as mHTT-CaM PPI inh 17 and Pf apPOL inh 0.
O=C(COc1nsnc1N1CCOCC1)Nc1ccc(Br)cc1 was read as mHTT-CaM PPI inh 5 and Pf apPOL inh -6.
Screening O=C(NCCN1CCCC1)c1ccc(CS(=O)(=O)Cc2ccccc2Cl)o1 returned mHTT-CaM PPI inh 1 and Pf apPOL inh -18.
Cn1nc(C(=O)NCc2ccc(F)cc2)c2c1CCN(C(=O)c1ccc(F)cc1)C2 was read as mHTT-CaM PPI inh -6 and Pf apPOL inh -4.
`Cc1ccccc1C(=O)c1cn[nH]c1-c1ccccc1O` gave mHTT-CaM PPI inh 2 and Pf apPOL inh -11.
For CS(=O)(=O)N1CCN(c2ccc([N+](=O)[O-])c(NCCOc3ccc(Cl)cc3)c2)CC1 the results were mHTT-CaM PPI inh 15 and Pf apPOL inh -11.
For CSc1nnc(-c2nn(C)c3c2CN(C(=O)c2ccc(C#N)cc2)CC3)n1C the results were mHTT-CaM PPI inh -2 and Pf apPOL inh -4.
Cc1ccc(C(=O)N2CCN(S(=O)(=O)c3ccccc3)C2c2ccc(N(C)C)cc2)cc1 (stereo not drawn) was read as mHTT-CaM PPI inh 53* and Pf apPOL inh 2.
For CCOC(=O)Cc1csc(NC(=O)c2ncccn2)n1 the results were mHTT-CaM PPI inh 84* and Pf apPOL inh -16.
CCNc1nc(Oc2ccc(=O)n(C)n2)nc(N(C)C)n1 was read as mHTT-CaM PPI inh 2 and Pf apPOL inh -7.
For Cc1cccc(NC(=O)CN2C(=O)C(c3ccccc3)=NC23CCCCC3)c1 the results were mHTT-CaM PPI inh -3 and Pf apPOL inh -4.
Screening CCCc1ccc(C(C)NC(=O)c2c(F)cccc2Cl)cc1 (stereo not drawn) returned mHTT-CaM PPI inh -13 and Pf apPOL inh -18.
CNC(=O)c1cc(NC(=O)C2CCC2)cc2nc(C)ccc12 was read as mHTT-CaM PPI inh 5 and Pf apPOL inh 10.
Screening Cc1ccc2c(c1)c(=O)c(C(=O)O)cn2C returned mHTT-CaM PPI inh -5 and Pf apPOL inh -3.
Screening CC(C)CNC(=O)N1CCc2nc(-c3ccc(F)cc3)ncc2C1 returned mHTT-CaM PPI inh -13 and Pf apPOL inh 3.
`CC1CC(=O)Nc2c1c(NC(=O)c1ccc(S(=O)(=O)N3CCOCC3)cc1)nn2C` (stereo not drawn) gave mHTT-CaM PPI inh 100* and Pf apPOL inh -6.
CCCC[C@H]1[C@@H]2C[C@H]([C@H]3CCCCN31)[C@H](OC(=O)Nc1ccc3c(c1)OCO3)C2 was read as mHTT-CaM PPI inh -14 and Pf apPOL inh -4.
CCc1ccc(CNC(=O)c2ccc3[nH]c4c(c3c2)CN(C(C)=O)CC4)cc1 was read as mHTT-CaM PPI inh 41 and Pf apPOL inh -13.
`CC(C)CCNC(=O)C1(C)CCc2ccccc2C(=O)N1CCc1c[nH]c2ccccc12` (stereo not drawn) gave mHTT-CaM PPI inh 98* and Pf apPOL inh -5.
CN(C)c1ccc2c(c1)OC(N)=C(C#N)C2c1ccc(F)c(Br)c1 (stereo not drawn) was read as mHTT-CaM PPI inh 83* and Pf apPOL inh -4.
For Cn1nccc1C(=O)N1CCC(CCOc2ccccc2)CC1 the results were mHTT-CaM PPI inh 6 and Pf apPOL inh 2.
Screening O=C(Nc1ccccc1F)N1CCCC1c1nc(-c2ccc(F)cc2F)no1 (stereo not drawn) returned mHTT-CaM PPI inh -11 and Pf apPOL inh -1.
For COC(CNC(=O)c1ccc(N2CCCCCC2)c([N+](=O)[O-])c1)OC the results were mHTT-CaM PPI inh 12 and Pf apPOL inh -2.
For CCn1ccc2sc(C)c(C(=O)N3CCC(Cc4ccccc4)CC3)c2c1=O the results were mHTT-CaM PPI inh 80* and Pf apPOL inh -2.
Screening Cc1ccc(C)c(-c2noc(-c3c(O)c4ccccc4[nH]c3=O)n2)c1 returned mHTT-CaM PPI inh -7 and Pf apPOL inh -12.
CCc1ccc(NS(=O)(=O)c2cc(Cl)ccc2Cl)cc1 was read as mHTT-CaM PPI inh -26 and Pf apPOL inh 0.
`COc1cccc(N2CCN(C(=O)c3csc(-c4cccnc4)n3)CC2)c1` gave mHTT-CaM PPI inh 19 and Pf apPOL inh -2.
For O=C1C(Br)=C(Br)C(=O)C(Br)=C1Br the results were mHTT-CaM PPI inh 81* and Pf apPOL inh 7.
For CCn1c(-c2ccccc2)csc1=Nc1ccc(S(=O)(=O)O)cc1 the results were mHTT-CaM PPI inh 17 and Pf apPOL inh -3.
COc1cccc(N/C=C(\C#N)c2nc(-c3ccc([N+](=O)[O-])cc3)cs2)c1 was read as mHTT-CaM PPI inh 1 and Pf apPOL inh -5.
Screening Cc1ccccc1NC(=O)CN1C(=O)C(c2ccc(F)cc2)=NC12CCCCC2 returned mHTT-CaM PPI inh 50* and Pf apPOL inh -1.
Screening CCCN1CCN(c2ncc3c(n2)CCN(Cc2cc(Br)cs2)C3)CC1 returned mHTT-CaM PPI inh 29 and Pf apPOL inh 1.
Screening O=C(C1CCN(c2nnc(-c3ccccc3)o2)CC1)N1CCCCC1 returned mHTT-CaM PPI inh -2 and Pf apPOL inh -7.
For O=[N+]([O-])c1ccc(/C=N/Nc2nc3ccccc3s2)s1 the results were mHTT-CaM PPI inh inactive.
O=C(c1cc2ccccc2[nH]1)N1CCCn2nc(-c3cccs3)cc2C1 was read as mHTT-CaM PPI inh 18 and Pf apPOL inh -6.
Screening CC1=CC(=NS(=O)(=O)c2ccc(Br)cc2)C=C(C)C1=O returned mHTT-CaM PPI inh 52* and Pf apPOL inh -5.
`O=C1c2ccccc2-c2onc3c(N4CCOCC4)cc(Nc4ccc(F)cc4)c1c23` gave mHTT-CaM PPI inh 63* and Pf apPOL inh -1.
`N#CC1=C(N)Oc2n[nH]c(C34CC5CC(CC(C5)C3)C4)c2C1c1ccc(O)cc1` (stereo not drawn) gave mHTT-CaM PPI inh 29 and Pf apPOL inh 8.
COc1ccc(-c2cc3ccc(OCC=C(C)C)cc3oc2=O)cc1OC was read as mHTT-CaM PPI inh -15 and Pf apPOL inh -1.
`Cc1ccccc1NC(=O)Cc1nc(-c2ccccc2)n[nH]1` gave mHTT-CaM PPI inh 4 and Pf apPOL inh -3.
`O=C(O)c1ccccc1SC1CC(=O)N(c2ccc(F)c(Cl)c2)C1=O` (stereo not drawn) gave mHTT-CaM PPI inh 5 and Pf apPOL inh -1.
`COc1cc(CN2CCN(c3ccc(C(C)=O)cc3)CC2)cc(I)c1O` gave mHTT-CaM PPI inh 55* and Pf apPOL inh -2.
Screening CN(C)c1ccc(/C=C/C=C2/SC(=N)NC2=O)cc1 returned mHTT-CaM PPI inh 62* and Pf apPOL inh 2.
`O=C1NN(c2ccccc2)C(=O)/C1=C/c1cccc(OCCOc2ccc([N+](=O)[O-])cc2)c1` gave mHTT-CaM PPI inh 27 and Pf apPOL inh 3.
Screening CCc1cc(C2CCCN2C(=O)c2c(C)noc2C)on1 (stereo not drawn) returned mHTT-CaM PPI inh -3 and Pf apPOL inh 11.
